Compound activity: PubChem, National Center for Advancing Translational Sciences (NCATS)
Most compounds without a hit are left out; they make up all but 11% or so of the library.
HEK cytotox = cytotoxic compounds in HEK 293 cells; HEK 293 viability, ATP luminescence (CellTiter-Glo), 48-72 h; Potency, µM (titrated, usually from 115 µM), hits mostly inhibitors; 94,000 compounds, 6.6% hits; active = well fitted curve in the direction sought with a large enough effect; inconclusive = small, poorly fitted or top-dose-only effect, or another doubt; inactive = no such curve, though single readings can be large; an effect the other way counts as inactive or inconclusive; note: nearly all actives have a fitted effect of over 60% in size
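250 HEK 293 cells/well; compound by pintool; incubated 48 or 72 hr at 37 degree Celsius; CellTiter-Glo added, 10 min RT, luminescence imaged.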
NPR1 antag = antagonists of human natriuretic peptide receptor Npr1; P16066; 76,000 compounds, 1.6% hits; HEK293 hNpr1 GloSensor cGMP, ANP-stimulated luminescence; Potency, µM (series often up to 46.3 µM), actives largely listed as inhibitors; note: nearly all actives have a fitted effect of over 60% in size
Target sequence (P16066 whole entry, looked up): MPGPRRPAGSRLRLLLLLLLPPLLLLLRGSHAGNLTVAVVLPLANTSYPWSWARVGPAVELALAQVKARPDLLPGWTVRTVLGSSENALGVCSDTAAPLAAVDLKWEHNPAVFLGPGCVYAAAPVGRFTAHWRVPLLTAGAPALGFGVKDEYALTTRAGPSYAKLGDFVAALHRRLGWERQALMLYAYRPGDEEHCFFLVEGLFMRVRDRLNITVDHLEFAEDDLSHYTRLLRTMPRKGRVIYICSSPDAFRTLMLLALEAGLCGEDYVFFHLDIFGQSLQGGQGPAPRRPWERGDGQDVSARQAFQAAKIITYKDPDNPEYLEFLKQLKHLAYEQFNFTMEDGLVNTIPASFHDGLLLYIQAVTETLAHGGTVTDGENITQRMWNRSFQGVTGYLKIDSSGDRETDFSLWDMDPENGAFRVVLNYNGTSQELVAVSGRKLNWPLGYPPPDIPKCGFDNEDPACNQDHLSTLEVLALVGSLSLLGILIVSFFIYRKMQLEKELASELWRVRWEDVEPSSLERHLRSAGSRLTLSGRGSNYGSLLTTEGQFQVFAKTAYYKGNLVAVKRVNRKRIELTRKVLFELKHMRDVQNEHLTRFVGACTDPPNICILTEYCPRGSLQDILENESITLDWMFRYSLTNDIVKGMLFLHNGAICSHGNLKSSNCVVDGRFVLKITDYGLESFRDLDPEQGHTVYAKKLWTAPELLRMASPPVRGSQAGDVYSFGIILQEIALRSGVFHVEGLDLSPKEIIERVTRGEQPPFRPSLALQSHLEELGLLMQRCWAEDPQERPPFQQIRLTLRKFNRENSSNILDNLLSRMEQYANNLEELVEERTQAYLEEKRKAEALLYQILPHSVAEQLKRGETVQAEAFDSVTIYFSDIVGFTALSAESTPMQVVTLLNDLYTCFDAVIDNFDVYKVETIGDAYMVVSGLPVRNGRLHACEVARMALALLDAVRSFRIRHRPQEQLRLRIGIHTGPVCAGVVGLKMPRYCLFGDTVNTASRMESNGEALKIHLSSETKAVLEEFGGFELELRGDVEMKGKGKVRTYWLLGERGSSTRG
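Compound pre-incubated 30 min at room temperature on GloSensor-loaded HEK293 cells stably carrying hNpr1 and the pGS-40F cGMP biosensor. Stimulation uses hNppA at 0.1 nM final; luminescence is taken at baseline and 20 min post-agonist.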
Luciferase inh = inhibitors of firefly (Photinus pyralis) luciferase; purified P. pyralis luciferase, luminescence, biochemical; Potency, µM (highest dose often 115 µM), usual class: inhibitors; AID 1347043; P08659; 76,000 compounds, 2.5% hits; active = well fitted curve in the direction sought with a large enough effect; inconclusive = small, poorly fitted or top-dose-only effect, or another doubt; inactive = no such curve, though single readings can be large; an effect the other way counts as inactive or inconclusive; note: nearly all actives have a fitted effect of over 65% in size
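Cell-free enzyme assay, 10nM P. pyralis luciferase, luciferin and ATP each at 10uM. Inhibition profiled over a 6-point titration, read as luminescence.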
NIH3T3 tox = kills NIH 3T3 cells | NIH 3T3 viability, CellTiter-Glo ATP luminescence, 48-72 h | Potency, µM (doses to about 96.7 µM), most hits filed as inhibitors | 94,000 compounds, 4.3% hits | AID 1345082; active = well fitted curve in the direction sought with a large enough effect; inconclusive = small, poorly fitted or top-dose-only effect, or another doubt; inactive = no such curve, though single readings can be large; an effect the other way counts as inactive or inconclusive; note: nearly all actives have a fitted effect of over 55% in size
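NIH 3T3 cells at 400 cells/well received 23 nL of compound by pintool and were incubated 48 or 72 h at 37 °C. Viability was read as ATP-coupled CellTiter-Glo luminescence.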
Npr1 antag conf = hNpr1 antagonism, confirmation assay; shares compounds with NPR1 antag; AID 1347044; HEK293 hNpr1 cGMP GloSensor luminescence, ANP-stimulated; Potency, µM (titrated, usually from 57.6 µM), usual class: inhibitors; 1,400 compounds, 76% hits; note: nearly all actives have a fitted effect of over 70% in size
Npr2 selectivity = hNpr2 antagonism, selectivity versus Npr1. Potency, µM (top dose mostly 57.6 µM), most hits filed as inhibitors. HEK293 hNpr2 GloSensor cGMP luminescence, CNP-stimulated. 1,400 compounds, 67% hits. AID 1347046. shares compounds with NPR1 antag; note: nearly all actives have a fitted effect of over 70% in size
FLuc inh counter = inhibits firefly luciferase, false Npr1 antagonist flag | 1,400 compounds, 0.7% hits | AID 1347047 | purified FLuc enzyme, luminescence, Km substrate | shares compounds with NPR1 antag | Potency, µM (highest dose often 57.6 µM), usual class: inhibitors; active = well fitted curve in the direction sought with a large enough effect; inconclusive = small, poorly fitted or top-dose-only effect, or another doubt; inactive = no such curve, though single readings can be large; an effect the other way counts as inactive or inconclusive
GloSensor ctrl = reduces cGMP signal in GloSensor control cells | shares compounds with NPR1 antag | 1,400 compounds, 69% hits | Potency, µM (titrated, usually from 57.6 µM), hits mostly inhibitors | HEK293 GloSensor cGMP, SNP-stimulated, luminescence; note: nearly all actives have a fitted effect of over 70% in size
Numbers stand for hits; ! = not active in a repeat. Unless noted, calls come from the whole dose curve.

Results for CC(C)(Oc1nn(Cc2cccc(Cl)c2)c2ccccc12)C(=O)NCCc1cnc[nH]1 ?
HEK cytotox: inconclusive; NPR1 antag: 22µM; Luciferase inh: inactive; NIH3T3 tox: inconclusive; Npr1 antag conf: 28µM; Npr2 selectivity: 25µM; FLuc inh counter: inactive; GloSensor ctrl: 25µM

How did CC(C)(O)C#Cc1ccc(C(=O)N2CC(=O)N(C3CCCCC3)CC(OCc3cccnc3)C2)o1 (stereo not given) do in these assays?
HEK cytotox: inactive; NPR1 antag: inactive; Luciferase inh: inactive; NIH3T3 tox: inactive

What do the screens show for `CCCC(=O)N1Cc2ccccc2CC2(CCCCN2Cc2cccnc2)C1` (stereo not given)?
HEK cytotox: inactive; NIH3T3 tox: inactive

How did Cc1noc(C)c1-c1cc2cc(C(C)C)oc2c(NCc2cccnc2)n1 do in these assays?
HEK cytotox: inconclusive; NPR1 antag: inactive; Luciferase inh: inactive; NIH3T3 tox: inconclusive

Results for CC(=O)N1CCN(C(=O)CNC(=O)c2cccc(-c3ccsc3)c2)CC1 ?
HEK cytotox: inactive; NIH3T3 tox: inactive

How did CC(C)c1ccc(CC(=O)N2CCCc3ncc(C(=O)Nc4ccccn4)cc32)cc1 do in these assays?
HEK cytotox: 31.6µM; NPR1 antag: 20µM; Luciferase inh: inactive; NIH3T3 tox: 100µM; Npr1 antag conf: 11.1µM; Npr2 selectivity: 17.7µM; FLuc inh counter: inactive; GloSensor ctrl: 11.1µM

How did COc1ccc(S(=O)(=O)N2CCc3c(C(=O)Nc4cccc(C)c4)cccc32)cc1 do in these assays?
HEK cytotox: 18µM; NPR1 antag: inconclusive; Luciferase inh: inactive; NIH3T3 tox: inconclusive; Npr1 antag conf: inconclusive; Npr2 selectivity: inconclusive; FLuc inh counter: inactive; GloSensor ctrl: inconclusive

How did C=CCN1C[C@@H]2C[C@@H](C(=O)OCC)N(C(=O)c3ccc(C)cc3)c3cccc(c32)C1=O do in these assays?
HEK cytotox: inactive; NIH3T3 tox: inconclusive

How did NC(=O)Cc1c[nH]c2ncc(-c3ccccc3Oc3ccccc3)cc12 do in these assays?
HEK cytotox: inconclusive; NPR1 antag: 25µM; Luciferase inh: inactive; NIH3T3 tox: inconclusive; Npr1 antag conf: 35µM; Npr2 selectivity: 35µM; FLuc inh counter: inactive; GloSensor ctrl: 20µM

How did C[S+](=O)([O-])N1CCC2(CCN(Cc3cccs3)c3ccccc3O2)CC1 do in these assays?
HEK cytotox: inconclusive; NPR1 antag: inactive; Luciferase inh: inactive; NIH3T3 tox: inactive

What do the screens show for `COc1ccccc1-c1ccc(CN2CCCC(c3nc4ccc(C)cc4c(=O)[nH]3)C2)cc1` (stereo not given)?
HEK cytotox: 17.8µM; NPR1 antag: inconclusive; Luciferase inh: inactive; NIH3T3 tox: 28.2µM!; Npr1 antag conf: inconclusive; Npr2 selectivity: inconclusive; FLuc inh counter: inactive; GloSensor ctrl: inconclusive

Results for COc1ccc(S(=O)(=O)NC[C@H]2COCc3nc4c(C)cccc4n32)cc1 ?
HEK cytotox: inconclusive; NPR1 antag: 25µM; Luciferase inh: inactive; NIH3T3 tox: inconclusive; Npr1 antag conf: 18µM; Npr2 selectivity: 22µM; FLuc inh counter: inactive; GloSensor ctrl: 14µM

What do the screens show for `CC(C)c1ccc(NC(=O)N2CCc3[nH]c4ccc(F)cc4c3C2)cc1`?
HEK cytotox: inconclusive; NPR1 antag: inactive; Luciferase inh: inconclusive; NIH3T3 tox: inconclusive

What do the screens show for `O=C(Cc1ccccc1F)N1CCN(c2cc(-c3ccc(Cl)cc3)[nH]n2)CC1`?
HEK cytotox: inactive; NPR1 antag: inactive; Luciferase inh: inactive; NIH3T3 tox: inactive

How did Cc1ccc2c(c1)nc1n2[C@@H](CNS(=O)(=O)Cc2ccccc2)COC1 do in these assays?
HEK cytotox: inconclusive; NPR1 antag: 22µM; Luciferase inh: inactive; NIH3T3 tox: inconclusive; Npr1 antag conf: 35µM; Npr2 selectivity: 35µM; FLuc inh counter: inactive; GloSensor ctrl: 28µM

How did CC1=C[C@@H](CN2CCOCC2)[C@H](C(C)C)C[C@H]1Cc1nnc(-c2ccncc2)o1 do in these assays?
HEK cytotox: inconclusive; NPR1 antag: inconclusive; Luciferase inh: inactive; NIH3T3 tox: inconclusive; Npr1 antag conf: inconclusive; Npr2 selectivity: inactive; FLuc inh counter: inactive; GloSensor ctrl: inactive

How did Fc1ccccc1-c1noc(-c2nc(-c3ccncc3)no2)n1 do in these assays?
HEK cytotox: inactive; NPR1 antag: inactive; Luciferase inh: inactive; NIH3T3 tox: inactive

How did CCN1CCN(C(=O)C2CCc3nnc(C4CCN([S+](C)(=O)[O-])CC4)n32)CC1 (stereo not given) do in these assays?
HEK cytotox: inactive; NIH3T3 tox: inactive

Results for O=C(C[C@@H]1CCNC[C@@H]1Cc1cc(CSc2ccccc2)on1)NCc1ccc(F)cc1 ?
HEK cytotox: inconclusive; NPR1 antag: inactive; Luciferase inh: inactive; NIH3T3 tox: inconclusive

Results for COc1ccc(NC(=O)c2ccc3c(c2)OCCN(C2CCC2)C3)cn1 ?
HEK cytotox: inconclusive; NPR1 antag: inactive; Luciferase inh: inactive; NIH3T3 tox: inactive

Results for O=C1NCCCCCCN(C(=O)CCC2CCCC2)[C@H]2CCC[C@@H]12 ?
HEK cytotox: inactive; NPR1 antag: inactive; Luciferase inh: inactive; NIH3T3 tox: inactive

What do the screens show for `Cc1nc(N2CCC(NC(=O)Cc3ccccc3Cl)CC2)cc(C(F)(F)F)n1`?
HEK cytotox: inconclusive; NPR1 antag: 10µM; Luciferase inh: inactive; NIH3T3 tox: inconclusive; Npr1 antag conf: 19µM; Npr2 selectivity: 17µM; FLuc inh counter: inactive; GloSensor ctrl: 11µM

How did CC1=C[C@@H](CNCc2cccnc2)[C@H](C(C)C)C[C@H]1Cc1nnc(-c2ccccc2F)o1 do in these assays?
HEK cytotox: inconclusive; NPR1 antag: inactive; Luciferase inh: inactive; NIH3T3 tox: inactive

How did CC(C)(C)C(=O)N[C@H]1C[C@@H](Cc2cc(CN3CCN(c4ccccc4)CC3)on2)C1(C)C do in these assays?
HEK cytotox: inconclusive; NPR1 antag: 11µM; Luciferase inh: inactive; NIH3T3 tox: inactive; Npr1 antag conf: 19µM; Npr2 selectivity: 17µM; FLuc inh counter: inactive; GloSensor ctrl: 12µM

Results for O=C(NCCc1ccccc1)c1cc2n(n1)CC(c1ccc(Cl)cc1)OC2 (stereo not given) ?
HEK cytotox: inconclusive; NPR1 antag: inconclusive; Luciferase inh: inactive; NIH3T3 tox: inconclusive; Npr1 antag conf: inconclusive; Npr2 selectivity: inconclusive; FLuc inh counter: inactive; GloSensor ctrl: inconclusive
